D1 allo mod – allosteric modulators of human D1 dopamine receptor; P21728; HEK293 D1, CRE-luciferase, dopamine EC30 potentiation; actives deviate in either direction; B-score at 10 µM; 58,000 compounds, 5.9% hits; AID 641;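 active = luminescence count or its row- and column-corrected plate score outside the 99.7% band of the plate's sample wells, on either side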
Target sequence (P21728 whole entry, looked up): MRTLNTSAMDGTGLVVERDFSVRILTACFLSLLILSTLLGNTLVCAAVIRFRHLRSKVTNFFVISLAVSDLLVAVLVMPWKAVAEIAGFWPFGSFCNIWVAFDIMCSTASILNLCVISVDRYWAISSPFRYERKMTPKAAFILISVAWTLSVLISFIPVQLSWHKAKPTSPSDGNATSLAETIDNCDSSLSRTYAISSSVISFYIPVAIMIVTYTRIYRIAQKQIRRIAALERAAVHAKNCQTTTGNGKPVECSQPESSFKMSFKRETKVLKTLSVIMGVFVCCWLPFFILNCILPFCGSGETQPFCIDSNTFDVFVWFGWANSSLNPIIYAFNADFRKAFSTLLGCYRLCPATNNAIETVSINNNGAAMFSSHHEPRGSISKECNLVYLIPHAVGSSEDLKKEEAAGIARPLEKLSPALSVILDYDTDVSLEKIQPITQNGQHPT
CYP2C9 act – increases human cytochrome P450 2C9 activity; P11712; recombinant CYP2C9, luciferin-H conversion, luminescence; active compounds read high; factor 1 = untreated enzyme, 0 = blocked; activation factor at 5 µM; 96,000 compounds, 1.4% hits;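 active = activation factor of 2 or more for CYP2C9 at a 5 µM dose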;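 note: 0 = sulfaphenazole-blocked wells and 1 = vehicle-only wells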
CYP2C9 inhib – inhibitors of human CYP2C9; P11712; CYP2C9 Supersomes, luciferin-H conversion, luminescence; inhibition, % at 5 µM; 96,000 compounds, 20% hits; AID 777;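 active = blocking of liver enzyme CYP2C9 beyond about 50% at 5 µM, limit read from the data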
hDAT+cocaine – human DAT dopamine uptake with cocaine, either direction; AID 449768; LLC-PK1 hDAT cells, [14C]-dopamine uptake with cocaine IC80; actives deviate in either direction; B-score at 10 µM; 110,000 compounds, 1.3% hits; Q01959;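 active = Z score or B-score, a plate-position-corrected score, falls beyond the plate's 99.7% confidence bounds, in either direction; inactive = both scores lie inside the 99.7% bounds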;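 note: scored against the spread of the other compound wells on the same plate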
CYP2C19 inh – blocks human cytochrome P450 2C19; P33261; CYP2C19 Supersomes, luciferin-H EGE luminescence, 30 min; inhibition, % at 5 µM; 96,000 compounds, 21% hits;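 active = CYP2C19 inhibition above a set limit at 5 µM in the primary screen, cut at about 50% in these data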;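 note: plate controls were negative control wells for no effect and 2.5 mM tranylcypromine positive control for full effect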
CYP2C19 activ – cytochrome P450 2C19 (human) activation | P33261 | recombinant CYP2C19, luciferin-H EGE luminescence; active compounds read high; 0 = fully inhibited enzyme, 1 = untreated enzyme | activation factor at 5 µM | 96,000 tested, under 10 active;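 active = activation factor of at least 2 at 5 µM in the primary screen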;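 note: 0 = wells with 2.5 mM tranylcypromine and 1 = vehicle-only wells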
An asterisk follows results filed as active; . = no result shown. Most compounds without a hit are left out; they make up all but 28% or so of the library.

SMILES | D1 allo mod | CYP2C9 act | CYP2C9 inhib | hDAT+cocaine | CYP2C19 inh | CYP2C19 activ
NC(=O)CC(NC(=O)Cc1cccc2ccccc12)c1ccc(NCc2ccc(F)c(F)c2)c([N+](=O)[O-])c1 (stereo not given) | . | . | . | -0.033 | . | .
Cc1cccc(C)c1Nc1nc2ccccc2o1 | 0.72 | 0.4 | 64* | 0.074 | 39 | 0.6
CCOC(=O)c1ccc(NC(=O)CSc2nc3c(c(=O)n2C)SC(C)C3)cc1 (stereo not given) | -0.36 | 0.5 | 51* | 0.011 | 46 | 0.5
COc1ccc2cc(C(c3nnnn3C(C)(C)C)N3CCc4ccccc4C3)c(=O)[nH]c2c1 (stereo not given) | 0.63 | 0.1 | 94* | . | 65* | 0.3
CCOC(=O)c1c(C)nc2c(C)cccn12 | . | 0.8 | 24 | -0.012 | 25 | 0.8
O=C1CC(Cc2ccccc2)C(=O)N1CCc1ccc2c(c1)OCO2 (stereo not given) | -0.68 | 0.8 | 23 | 0.33 | 86* | 0.1
CCOc1ccc(N(C(C)C(=O)Nc2ccc(OC)cc2)S(C)(=O)=O)cc1 (stereo not given) | 0.32 | 0.3 | 72* | 1.9 | 74* | 0.3
Cn1c(SCc2ccccc2F)nnc1-c1cnccn1 | -0.019 | 1 | -4 | 1.7 | 62* | 0.4
CN(Cc1ccccc1)S(=O)(=O)c1cccs1 | . | 0.7 | 29 | 0.093 | 98* | 0
Oc1ccc(-c2nc3ncccn3c2Nc2ccc3c(c2)OCO3)cc1 | -0.59 | 0.4 | 59* | -0.29 | 44 | 0.6
CC1(c2ccncc2)Nc2ccccc2-c2nc3ccccc3n21 (stereo not given) | -0.92 | 0.1 | 90* | -0.48 | 97* | 0
CCOc1cc(CNc2ccc3c(c2)CCC3)ccc1O | . | 0.2 | 77* | 0.62 | 91* | 0.1
O=S(=O)(c1ccc(S(=O)(=O)N2CCCC2)cc1)N1CCCCCC1 | 0.0058 | 0.9 | 8 | 0.063 | 19 | 0.8
Cc1ccc(/C=C2\Sc3ccccc3C2=O)s1 | . | 0.3 | 75* | -0.02 | 94* | 0.1
O=C(NCc1cccnc1)/C(=C/c1ccc(-c2ccc(Cl)cc2)o1)S(=O)(=O)c1ccccc1 | . | 0.5 | 49 | 0.18 | 67* | 0.3
Cc1ccc(S(=O)(=O)N2CCN(C(=O)CSc3nnc(C)s3)C2)cc1 | -0.41 | 1 | -2 | -1.6 | 27 | 0.7
Cc1sc(NC(=O)CSc2nnc3scc(-c4ccccc4)n23)c(C#N)c1C | -0.58 | 1.1 | -13 | -0.72 | 10 | 0.9
CCn1ccc(C(=O)Nc2ccc(Cl)cn2)n1 | -0.041 | 0.6 | 39 | 0.52 | 67* | 0.3
COC(=O)c1onc(-c2ccccc2)c1C(=O)OC | . | 0.8 | 18 | -0.0017 | 72* | 0.3
O=[N+]([O-])c1ccc2nc(SCc3ccccc3Cl)sc2c1 | . | 0.9 | 12 | -0.74 | 26 | 0.7
CC(C)c1ccc2nc3sc(C(=O)N4CCc5ccccc5C4)c(N)c3cc2c1 | . | 0.5 | 51* | -0.5 | 9 | 0.9
O=S(=O)(c1ccc(NCC2CCCCC2)nc1)N1CCOCC1 | 0.28 | 0.8 | 17 | 0.58 | 10 | 0.9
Cc1sc(/N=C/c2ccccc2O)c(C#N)c1C | . | 1 | 1 | . | 27 | 0.7
Cc1cc(C(F)(F)F)nn1CC(=O)N1CCOCC1 | . | 0.9 | 12 | 0.0053 | 0 | 1
Cc1cc(NCc2ccccc2)nc(N2CCOCC2)n1 | . | 1 | -1 | 0.01 | -3 | 1
SMILES | D1 allo mod | CYP2C9 act | CYP2C9 inhib | hDAT+cocaine | CYP2C19 inh | CYP2C19 activ
COCCNC(=O)c1ccc(Cl)c(Cl)c1 | -0.64 | 1.2 | -16 | -0.51 | -5 | 1
COc1ccc(COC(=O)NNC(=O)c2ccc(OC)cc2)cc1 | . | . | . | 0.012 | . | .
CC(=O)c1c(C)[nH]c(C(=O)OC2CCCCC2=O)c1C (stereo not given) | -0.12 | 0.8 | 18 | 0.46 | 26 | 0.7
CN(C)c1ccc(NC(=O)c2ccc(COc3cccc(Cl)c3)o2)cc1 | -0.25 | 0.3 | 71* | 0.029 | 31 | 0.7
CC(C)(C)OC(=O)NCCc1nnc(SCC(N)=O)o1 | -0.57 | 1.1 | -12 | 0.42 | -13 | 1.1
COC(=O)c1ccc(CN2[C@H](C(=O)OC)C[C@@]3(O)[C@@H](O)[C@@H](O)[C@@H](O)C[C@@H]23)cc1 | . | . | . | -0.061 | . | .
Cc1cccc(C)c1OCCCCn1cnc2ccccc2c1=O | . | 0.5 | 53* | 1.5 | 19 | 0.8
O=C(CSc1ccsc1[N+](=O)[O-])NCCc1ccccc1 | . | 0.4 | 55* | 0.19 | 22 | 0.8

Assay outcomes deposited in PubChem by several laboratories.
